Activity calls are given as the source filed them.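 Rule for the calls: active = Her2 level under about 52% in both replicate screens, with viability over 70% of control (limit read from the data); inconclusive = Her2 under the limit in one screen only, or viability under 70%; inactive = Her2 level above the set limit.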
System: not listed separately
Assay: reducers of endogenous Her2 protein level, primary screen, SKBR3 breast tumor cells, AlphaScreen, ATP viability (AID 461);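 for Her2 level: lower value means less Her2 protein in the cells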;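 for viability: percent of carrier control wells set as 100% viability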
Conditions: 18-24 h, measured here: SKBR3 viability, ATP luminescence, at 10 µM

Compound	viability [%]
CC(CCc1ccccc1)NC(=O)C1CCCN(c2nnc(-n3cccc3)s2)C1 (stereo not drawn)	89.5
O=C(c1cc(C2CC2)on1)N1CCN(C(c2ccccc2)c2ccccc2)CC1	84.5
O=C(C1COc2ccccc2O1)N1CCCC1 (stereo not drawn)	80
CCCCOC(=O)Nc1nc2ccc(OC)cc2s1	94
CCn1cc(C(=O)NCC2CCCO2)c(=O)c2cc(S(=O)(=O)N(C)C3CCCCC3)ccc21 (stereo not drawn)	83.5
CCCNC(=O)CS(=O)(=O)Cc1nc(-c2cccc(OC)c2)oc1C	86
CC(=O)C1=C(N2CCCCC2)CCC1=O	86
CCOC(=O)C1CCN(Cc2ccc(F)c(Br)c2)CC1	122
Cc1ccc(N(C(=O)c2ccncc2)C2C=CS(=O)(=O)C2)cc1 (stereo not drawn)	108
COc1ccc(CCNC(=O)C2(C)CCC(=O)N2Cc2ccc3c(c2)OCO3)cc1OC (stereo not drawn)	77.5
COc1ccc(C2c3c(oc4ccccc4c3=O)C(=O)N2c2ccc(C)cn2)cc1OC (stereo not drawn)	83
CCn1cc(C(=O)NCCCOC)c(=O)c2cc(S(=O)(=O)N(C)C)ccc21	92
Cc1cc(C)nc(/N=C2\NC(=O)CC(C(=O)O)N2c2ccc(Cl)cc2)n1 (stereo not drawn)	106
O=C(O)c1ccccc1S(=O)(=O)NCC(O)COc1ccc(Br)cc1 (stereo not drawn)	102
COC(=O)Cn1c(=NC(=O)CSCC(=O)Nc2cc(C)on2)sc2ccccc21	89
COc1ccc(S(=O)(=O)N(CC(=O)N2CCN(c3ccccc3OC)CC2)c2ccccc2)cc1	74
CCOc1ccccc1NC(=O)CC1Nc2cc(C)c(C)cc2NC1=O (stereo not drawn)	80.5
COc1ccc(N2Cc3ccccc3C2)cc1Cl	118
CCOC(=O)C(CC)n1nc(C)n2c(cc3sccc32)c1=O (stereo not drawn)	114
CCOC(=O)C(CC)(CCC(=O)O)c1csc(N)n1 (stereo not drawn)	99

Compound	viability [%]
CCOc1ccc(NC(=O)CN2C(=O)C3CCCN3C2=O)cc1 (stereo not drawn)	85
CCOC(=O)N1CCN(C(=O)COc2ccc(S(=O)(=O)NC(C)C)cc2)CC1	96
O=C(NC1CCCc2ccccc21)c1ccc(CNc2c(N3CCOCC3)c(=O)c2=O)cc1 (stereo not drawn)	86.5
CNC(=O)c1ccsc1NC(=O)c1ccccc1	88.5
N#Cc1cc2c(nc1SCC(=O)N1CCCCC1)CCCC2	85
COc1ccc(N2CCN(c3oc(COc4ccccc4Cl)nc3C#N)CC2)cc1	109
COc1ccccc1S(=O)(=O)Cc1ccc(C(=O)N2CCN(c3ccc(C)cc3)C(C)C2)o1 (stereo not drawn)	82.5
CCOC(=O)N1CCC(c2cc(=O)n3[nH]c(C)c(-c4ccc(F)cc4)c3n2)CC1	67
O=C1CCCC2=C1C(c1cccc(Br)c1)n1nc(-c3ccco3)nc1N2 (stereo not drawn)	95.5
CCc1ccccc1NC(=O)c1cnc2n(c1=O)CCS2	90.5
CC(CCc1ccco1)NC(=O)Cn1ncc2c1-c1ccccc1OC2 (stereo not drawn)	93
COc1cccc(NC(=O)C2CCCN(S(=O)(=O)c3cccc4cccnc34)C2)c1 (stereo not drawn)	106
COc1ccc(C(=O)Nc2nncs2)c(OC)c1	95.5
CNC(=O)c1ccccc1NC(=O)c1c(O)c2c([nH]c1=O)CCCC2	112
Cc1occc1C(=O)N1CCN(Cc2ccccc2)CC1	85.5
CN(C)CCCN1C(=O)CSC1c1ccccc1 (stereo not drawn)	100
CCc1ccc(N(CC(=O)NC2CCCC2)S(=O)(=O)c2c(C)noc2C)cc1	102
CSc1cccc(NC(=O)C2CCN(S(=O)(=O)c3ccc(F)cc3)CC2)c1	77.5
O=C(CSc1nnc(Cn2c(=O)sc3ccccc32)n1-c1ccccc1)Nc1nccs1	97

Target: Receptor tyrosine-protein kinase erbB-2 (Homo sapiens) (UniProt P04626)
Sequence (P04626 whole entry, looked up): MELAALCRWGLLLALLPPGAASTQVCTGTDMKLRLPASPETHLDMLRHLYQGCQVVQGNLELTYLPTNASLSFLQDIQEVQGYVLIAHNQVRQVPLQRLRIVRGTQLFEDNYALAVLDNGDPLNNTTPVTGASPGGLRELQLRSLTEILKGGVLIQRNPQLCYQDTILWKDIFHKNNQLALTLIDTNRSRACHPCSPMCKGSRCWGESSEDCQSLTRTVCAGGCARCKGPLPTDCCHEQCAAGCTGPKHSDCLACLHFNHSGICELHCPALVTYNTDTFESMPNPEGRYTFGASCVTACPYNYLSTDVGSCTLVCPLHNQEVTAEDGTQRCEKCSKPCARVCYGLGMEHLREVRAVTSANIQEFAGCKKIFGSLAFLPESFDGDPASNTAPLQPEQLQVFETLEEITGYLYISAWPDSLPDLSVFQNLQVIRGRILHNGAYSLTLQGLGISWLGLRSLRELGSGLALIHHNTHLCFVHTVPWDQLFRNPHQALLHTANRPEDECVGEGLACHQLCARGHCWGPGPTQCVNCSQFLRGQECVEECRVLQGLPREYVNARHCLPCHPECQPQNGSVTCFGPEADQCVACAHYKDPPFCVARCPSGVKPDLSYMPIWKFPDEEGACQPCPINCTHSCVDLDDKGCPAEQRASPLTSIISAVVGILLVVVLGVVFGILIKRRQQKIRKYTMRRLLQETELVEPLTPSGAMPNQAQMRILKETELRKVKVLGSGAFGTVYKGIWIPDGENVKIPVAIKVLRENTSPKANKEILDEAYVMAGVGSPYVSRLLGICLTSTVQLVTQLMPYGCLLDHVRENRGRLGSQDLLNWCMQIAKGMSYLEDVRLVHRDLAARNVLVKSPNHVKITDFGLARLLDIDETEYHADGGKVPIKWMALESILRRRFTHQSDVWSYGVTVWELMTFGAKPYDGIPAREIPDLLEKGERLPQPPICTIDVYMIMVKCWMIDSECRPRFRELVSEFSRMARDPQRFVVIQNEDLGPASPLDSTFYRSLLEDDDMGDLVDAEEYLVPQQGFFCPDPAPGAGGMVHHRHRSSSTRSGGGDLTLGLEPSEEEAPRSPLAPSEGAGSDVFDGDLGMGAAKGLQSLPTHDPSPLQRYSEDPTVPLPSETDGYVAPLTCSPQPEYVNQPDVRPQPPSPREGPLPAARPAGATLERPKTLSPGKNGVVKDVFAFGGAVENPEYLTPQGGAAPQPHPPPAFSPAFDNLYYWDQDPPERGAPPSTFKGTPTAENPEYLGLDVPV
Assay: as above
Conditions: 18-24 h, at 10 µM, stronger effect = lower value

Compound	Her2 level
CC(CCc1ccccc1)NC(=O)C1CCCN(c2nnc(-n3cccc3)s2)C1 (stereo not drawn)	86.5% (inactive)
O=C(c1cc(C2CC2)on1)N1CCN(C(c2ccccc2)c2ccccc2)CC1	95.5% (inactive)
O=C(C1COc2ccccc2O1)N1CCCC1 (stereo not drawn)	112% (inactive)
CCCCOC(=O)Nc1nc2ccc(OC)cc2s1	92% (inactive)
CCn1cc(C(=O)NCC2CCCO2)c(=O)c2cc(S(=O)(=O)N(C)C3CCCCC3)ccc21 (stereo not drawn)	93.5% (inactive)
CCCNC(=O)CS(=O)(=O)Cc1nc(-c2cccc(OC)c2)oc1C	90.5% (inactive)
CC(=O)C1=C(N2CCCCC2)CCC1=O	101% (inactive)
CCOC(=O)C1CCN(Cc2ccc(F)c(Br)c2)CC1	118% (inactive)
Cc1ccc(N(C(=O)c2ccncc2)C2C=CS(=O)(=O)C2)cc1 (stereo not drawn)	110% (inactive)
COc1ccc(CCNC(=O)C2(C)CCC(=O)N2Cc2ccc3c(c2)OCO3)cc1OC (stereo not drawn)	98% (inactive)
COc1ccc(C2c3c(oc4ccccc4c3=O)C(=O)N2c2ccc(C)cn2)cc1OC (stereo not drawn)	126% (inactive)
CCn1cc(C(=O)NCCCOC)c(=O)c2cc(S(=O)(=O)N(C)C)ccc21	106% (inactive)
Cc1cc(C)nc(/N=C2\NC(=O)CC(C(=O)O)N2c2ccc(Cl)cc2)n1 (stereo not drawn)	100% (inactive)
O=C(O)c1ccccc1S(=O)(=O)NCC(O)COc1ccc(Br)cc1 (stereo not drawn)	84.5% (inactive)
COC(=O)Cn1c(=NC(=O)CSCC(=O)Nc2cc(C)on2)sc2ccccc21	90% (inactive)
COc1ccc(S(=O)(=O)N(CC(=O)N2CCN(c3ccccc3OC)CC2)c2ccccc2)cc1	108% (inactive)
CCOc1ccccc1NC(=O)CC1Nc2cc(C)c(C)cc2NC1=O (stereo not drawn)	82% (inactive)
COc1ccc(N2Cc3ccccc3C2)cc1Cl	114% (inactive)
CCOC(=O)C(CC)n1nc(C)n2c(cc3sccc32)c1=O (stereo not drawn)	102% (inactive)
CCOC(=O)C(CC)(CCC(=O)O)c1csc(N)n1 (stereo not drawn)	98.5% (inactive)

Compound	Her2 level
CCOc1ccc(NC(=O)CN2C(=O)C3CCCN3C2=O)cc1 (stereo not drawn)	106% (inactive)
CCOC(=O)N1CCN(C(=O)COc2ccc(S(=O)(=O)NC(C)C)cc2)CC1	105% (inactive)
O=C(NC1CCCc2ccccc21)c1ccc(CNc2c(N3CCOCC3)c(=O)c2=O)cc1 (stereo not drawn)	100% (inactive)
CNC(=O)c1ccsc1NC(=O)c1ccccc1	74% (inactive)
N#Cc1cc2c(nc1SCC(=O)N1CCCCC1)CCCC2	130% (inactive)
COc1ccc(N2CCN(c3oc(COc4ccccc4Cl)nc3C#N)CC2)cc1	105% (inactive)
COc1ccccc1S(=O)(=O)Cc1ccc(C(=O)N2CCN(c3ccc(C)cc3)C(C)C2)o1 (stereo not drawn)	64.5% (inactive)
CCOC(=O)N1CCC(c2cc(=O)n3[nH]c(C)c(-c4ccc(F)cc4)c3n2)CC1	80.5% (inactive)
O=C1CCCC2=C1C(c1cccc(Br)c1)n1nc(-c3ccco3)nc1N2 (stereo not drawn)	73% (inactive)
CCc1ccccc1NC(=O)c1cnc2n(c1=O)CCS2	90% (inactive)
CC(CCc1ccco1)NC(=O)Cn1ncc2c1-c1ccccc1OC2 (stereo not drawn)	90% (inactive)
COc1cccc(NC(=O)C2CCCN(S(=O)(=O)c3cccc4cccnc34)C2)c1 (stereo not drawn)	102% (inactive)
COc1ccc(C(=O)Nc2nncs2)c(OC)c1	112% (inactive)
CNC(=O)c1ccccc1NC(=O)c1c(O)c2c([nH]c1=O)CCCC2	79% (inactive)
Cc1occc1C(=O)N1CCN(Cc2ccccc2)CC1	89% (inactive)
CN(C)CCCN1C(=O)CSC1c1ccccc1 (stereo not drawn)	99% (inactive)
CCc1ccc(N(CC(=O)NC2CCCC2)S(=O)(=O)c2c(C)noc2C)cc1	110% (inactive)
CSc1cccc(NC(=O)C2CCN(S(=O)(=O)c3ccc(F)cc3)CC2)c1	70.5% (inactive)
O=C(CSc1nnc(Cn2c(=O)sc3ccccc32)n1-c1ccccc1)Nc1nccs1	106% (inactive)

From PubChem BioAssay
